Marburg entry = blocks Marburg virus binding or cell entry; 18,000 tested, 6.5% active; Marburg virus pseudotype entry/binding inhibition, cell-based; Potency, µM (doses to about 49.2 µM), for inactives: top-dose activity change, negative = inhibition, usual class: inhibitors
Lassa entry = inhibitors of Lassa virus binding or entry into cells | Lassa virus pseudotyped entry inhibition, cell-based qHTS | Potency, µM (series often up to 49.2 µM), inactives show at the top dose activity change, negative = inhibition, hits mostly inhibitors | 18,000 tested, 4.1% active
The depositor's hits bear a star; u = inconclusive; x = no result given; ! = repeats disagree; [ ] = dose if it differs, or a comment. Only some compounds are listed: those with a hit (about 8% of all), similar ones and a draw of the others. Calls come from the whole dose curve; tested in HEK293 cells. % is set by controls: 0 for no effect and ±100 for the full control effect; potency is the fitted concentration of half-maximal effect.

SMILES | Marburg entry | Lassa entry
CCCNC(=O)N1C2=NC(C(=O)OC)=C(C(=O)OC)[C@@H]3N(C)c4ccccc4[C@]23C[C@H]1C(=O)OC | 7%[8.59 µM] | -6%[8.59 µM]
Nc1nc(=S)c2[nH]cnc2[nH]1 | 3.2µM* | 2.8µM*
O=C(Nc1cc(C(F)(F)F)cc(C(F)(F)F)c1)c1cc(Cl)ccc1O | 1µM* | 1.1µM*
CCO[C@H](c1cc(OC)cc([N+](=O)[O-])c1OC)[C@H](C)[C@@H](OC)[C@H](C)C=CCC(=O)OC | 1%[8.59 µM] | -6%[8.59 µM]
CCCCCCN1CCN(C2CN(CCc3ccccc3)S(=O)(=O)C2)CC1 (configuration not stated) | 17% | -32%
COc1cccc(-c2ccc3ncnc(NC4CCNCC4)c3c2)c1 | u | 0%
CC=CC1=CC2=CC(=O)C(C)(OC(=O)c3c(C)cc(O)cc3O)C(=O)C2=CO1 (configuration not stated) | -2%[8.59 µM] | x
CO[C@@H]1[C@@H](OC)[C@H](C)[C@@](O)(CC(=O)O)O[C@H]1[C@H](C)[C@H]1O[C@@]2(CC[C@@](C)([C@H]3CC[C@@](C)([C@@H]4O[C@@H]([C@H]5O[C@](C)(O)[C@H](C)C[C@@H]5C)C[C@@H]4OC4C[C@H](OC)[C@@H](OC)[C@H](C)O4)O3)O2)C[C@H](O)[C@H]1C (some centres not stated) | u | 1µM*
O=C(O)C1=CC(=C(c2ccc(O)c(C(=O)O)c2)c2ccc(O)c(C(=O)O)c2)C=CC1=O | 0.44µM* | 3%
CCCCCCCCCC(=O)O[C@H]1CC[C@H]2[C@@H]3CCC4=CC(=O)CC[C@]4(C)[C@H]3CC[C@]12C | 19% | -9%
CCOC(=O)NN=C1C[C@@H](O)[C@@H](O)[C@@H]2[C@H]3C(=O)N(C4CCCCC4)C(=O)[C@@H]3CC[C@@H]12 | -25%[8.59 µM] | x
CC(C)n1nc(-c2cc3cc(O)ccc3[nH]2)c2c(N)ncnc21 | 3.5µM* | 4µM*
O=S(=O)(c1cccc2c(I)cccc12)N1CCCNCC1 | 11µM* | u
COC(=O)[C@@]1(C=C2c3ccc(F)cc3[C@@H](OC)[C@@H]2C)[C@@H]2OCCC[C@@H]21 | 6%[8.59 µM] | -9%[8.59 µM]
C=CC[C@@H]1C=C[C@@H](ON=C2[C@H]3CCn4c(=O)n(-c5ccccc5)c(=O)n4[C@@H]3[C@H](O)[C@@H]3O[C@H]23)[C@@H](CO)O1 | -22%[8.59 µM] | -5%[8.59 µM]
C[C@@H]1CC([C@H](O)CC2CC(=O)NC(=O)C2)C(=O)[C@@H](C)C1 (some centres not stated) | u | 1µM*
CC(C)(C)n1nc(-c2ccc(Cl)cc2)c2c(N)ncnc21 | 39% | 6%
COC(=O)N[C@H](CC(C)=O)c1ccc(Cl)cc1 | 3%[8.59 µM] | -21%[8.59 µM]
C=C[C@]1(C)C[C@@H](OC(=O)CSC(C)(C)CNC(=O)[C@H](N)C(C)C)[C@]2(C)[C@H](C)CC[C@]3(CCC(=O)[C@H]32)[C@@H](C)[C@@H]1O | 13µM* | 0%
CCOc1ccc(/C=C/C(=O)c2cccs2)cc1 | 6% | 14%
O=C(c1ccc(C(F)(F)F)cc1)N1CCC(=O)N([C@H](COCc2ccc(Cl)cc2)Cc2ccccc2)CC1 | u | 28µM*
Oc1ccc2c3c1O[C@H]1c4[nH]c5ccccc5c4C[C@@]4(O)C(C2)N(CC2CC2)CCC314 (some centres not stated) | 13µM* | u
CC/C(=C(/CC)c1ccc(OP(=O)(O)O)cc1)c1ccc(OP(=O)(O)O)cc1 | 8% | -14%
C[C@@]12CCC(O)C[C@H]1CCC1C2CC[C@]2(C)C(=O)CCC12 (some centres not stated) | -17% | -3%
COC(=O)CC=C[C@@H](C)[C@H](OC)c1c(Br)ccc2c1OCO2 | u | 5%[8.59 µM]
SMILES | Marburg entry | Lassa entry
C=CCNC(=O)[C@H]1C=C(OC)C(=O)C[C@H]2c3ccccc3C[C@]12C | -22%[8.59 µM] | 4%[8.59 µM]
CN(C)CCOc1ccccc1Cc1ccccc1 | u | 10%
Nc1ccc(O)c(C(=O)O)c1 | u | -7%
COc1cc2c(c(OC)c1OC)C(c1ccc3c(c1)OCO3)CC(=O)O2 (configuration not stated) | 54% | -4%
COC(=O)c1ccc(CN2C(=O)C3(CC(C)=C[C@@H](C)O3)c3c(Br)cccc32)cc1 (some centres not stated) | 26%[8.59 µM] | -7%[8.59 µM]
Cc1cc2c(nc1C)CCCN2CC(O)CN1CCN(C)CC1 (configuration not stated) | 18%[8.59 µM] | -17%[8.59 µM]
CN1CCN(C2Cc3ccccc3Sc3ccc(Cl)cc32)CC1 (configuration not stated) | 13µM* | u
Cc1ccc(S(=O)(=O)N2CCCN(S(=O)(=O)c3ccccc3Br)CC2)cc1 | 35% | x
C=CCN1c2ccccc2[C@]23CCC(=O)N(CCc4ccccn4)C2=NC(C(=O)OC)=C(C(=O)OC)[C@H]13 | 4%[8.59 µM] | 14%[8.59 µM]
CC(=O)O[C@H]1C[C@H](O[C@H]2[C@@H](O)C[C@H](O[C@H]3[C@@H](O)C[C@H](O[C@H]4CC[C@@]5(C)[C@H](CC[C@@H]6[C@@H]5C[C@@H](O)[C@]5(C)[C@@H](C7=CC(=O)OC7)CC[C@]65O)C4)O[C@@H]3C)O[C@@H]2C)O[C@H](C)[C@H]1O[C@@H]1O[C@H](CO)[C@@H](O)[C@H](O)[C@H]1O | u | 0.05µM*
CC(C)C[C@@H](/C=C/S(C)(=O)=O)NC(=O)[C@H](CC(C)C)NC(=O)[C@H](CC(C)C)NC(=O)OCc1ccccc1 | u | 1.1µM*
CCOC(=O)CCN1C(=O)[C@@H]2[C@H]3[C@H](O)[C@H](O)CC(=NOCc4ccccc4)[C@@H]3CC[C@H]2C1=O | -7%[8.59 µM] | -17%[8.59 µM]
CCCCC/C=C\C/C=C\C/C=C\C/C=C\CCCCCC(=O)NCCc1ccc(O)c(O)c1 | 23% | -1%
CC#CCN1C(=O)NC(c2ccccc2)C(C(=O)OC)=C1C (configuration not stated) | u | 8%[8.59 µM]
CC1=CC[C@@H](COc2ccccc2)O[C@@]2(C1)C(=O)N(Cc1ccccc1C(F)(F)F)c1cccc(Br)c12 | -7%[8.59 µM] | 18%[8.59 µM]
CC(C)NCC(O)COc1cccc2ccccc12 (configuration not stated) | 20µM* | u
Cc1scc2c1N(C(=O)CN1CCN(C)CC1)c1ccccc1NC2=O | -3% | 2%
C[C@@H]1[C@@H](c2ccccc2)c2cc3ccccc3nc2-c2nc3ccccc3cc2[C@H]1C(=O)N1CCCC1 | 25%[8.59 µM] | 52%[8.59 µM]
CCCCc1oc2ccccc2c1C(=O)c1cc(I)c(OCCN(CC)CC)c(I)c1 | 20µM* | x
COc1cc([C@@H]2c3cc4c(cc3C(O[C@@H]3O[C@@H]5COC(c6cccs6)O[C@H]5[C@H](O)[C@H]3O)C3COC(=O)[C@@H]32)OCO4)cc(OC)c1O (some centres not stated) | u | 4µM*
O=C1c2ccccc2C(=O)N1CCCC[C@]12Cc3ccccc3[C@H](O1)c1c(c3ccccc3oc1=O)O2 | -29%[8.59 µM] | -5%[8.59 µM]
COc1ccc(S[C@@H]2C[C@@H](C(=O)Nc3ccc4nccnc4c3)N(C3Cc4ccccc4C3)C2)cc1 | -6% | 3.2µM*
COC(=O)C1=C(C(=O)OC)[C@@H]2N(C)c3ccccc3[C@@]23CCC(=O)N(Cc2ccc(OC)cc2)C3=N1 | -9%[8.59 µM] | 1%[8.59 µM]
CC1=CC[C@@H](COc2ccccc2)O[C@@]2(C1)C(=O)N(CC1CC1)c1ccccc12 | 20%[8.59 µM] | 6%[8.59 µM]
COC(=O)C1=C(C)N(Cc2ccccc2)C(=S)NC1c1ccccc1 (configuration not stated) | 6%[8.59 µM] | 0%[8.59 µM]
COc1ccc(CN2CCOc3ccc(CN4CCN(CCO)CC4)cc3C2)c2ccccc12 | 11µM* | u
COc1cc2c3cc1Oc1c(OC)c(OC)cc4c1[C@@H](Cc1ccc(O)c(c1)Oc1ccc(cc1)C[C@@H]3N(C)CC2)N(C)CC4 | 2.8µM* | 11µM*
O=C1C[C@@H](c2ccc(O)cc2)Oc2cc(O)cc(O)c21 | 21%[17.8 µM] | 31%[17.8 µM]
O=S1(=O)[C@H]2C[C@H]3O[C@]2(CN1Cc1ccc(C(F)(F)F)cc1)[C@@H]1O[C@@H]13 | 4% | 52%

Screening data (PubChem BioAssay)
